This passage reports growth inhibition results from PubChem BioAssay (NCI).

Assay [1] in a line: NCI Yeast Anticancer Drug Screen. Data for the rad50 strain (AID 155).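 Also: 0% = growth of vehicle-only cultures of the same strain.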 To be noted: S. cerevisiae rad50 strain growth inhibition; at 50.0 µM; hits give high values. An outline of the steps: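 Inhibition values express reduced yeast growth in compound-treated cultures relative to vehicle-treated controls.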
A short description of assay [2]: NCI Yeast Anticancer Drug Screen. Data for the mec2-1 strain (AID 157). To be noted: S. cerevisiae mec2-1 strain, at 50.0 µM, hits give high values. In outline: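 Compounds were applied to mec2-1 yeast cells. Their growth was then compared with that of vehicle-treated cultures to give growth inhibition.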
A short description of assay [3]: NCI Yeast Anticancer Drug Screen. Data for the sgs1 mgt1 strain (AID 161).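 Also: 0% = growth of cultures given vehicle only.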 To be noted: S. cerevisiae sgs1 mgt1 strain, at 50.0 µM, hits give high values. In outline: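 Yeast cells carrying a defined DNA-repair defect were exposed to test compounds. Growth inhibition was measured relative to vehicle-treated controls.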
Assay [4] in a line: NCI Yeast Anticancer Drug Screen. Data for the cln2 rad14 strain (AID 165).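 Also: 0% = growth equal to vehicle treated cultures.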 To be noted: S. cerevisiae cln2 rad14 strain, at 50.0 µM, hits give high values. An outline of the steps:
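Strain: cln2 rad14 yeast, altered in cell cycle control and DNA damage repair. Read-out: growth inhibition vs vehicle.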

Assay [5] can be described thus: NCI Yeast Anticancer Drug Screen. Data for the bub3 strain (AID 167). To be noted: S. cerevisiae bub3 mutant strain, at 50.0 µM, hits give high values. In outline:
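Steps: expose the mutant yeast strain to compound; grow alongside vehicle-treated cultures; measure growth; express inhibition against the vehicle cultures.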

The nature of assay [6]: NCI Yeast Anticancer Drug Screen. Data for the mlh1 rad18 strain (AID 175). To be noted: S. cerevisiae mlh1 rad18 strain growth inhibition; at 50.0 µM; hits give high values. In outline:
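A repair-deficient yeast strain is exposed to test compound, and growth is scored relative to vehicle-treated controls.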

About 79,000 compounds went through this panel and 15% of them were active in at least one assay; those are over-represented in the sample as a whole. Unmarked numbers belong to inactive results. Activity calls are given as the source filed them. Rule as the data show it: active = growth inhibition above about 70%; inactive = the rest. Where a SMILES comes first, the peptide text is derived from it. The star is where a group is joined. Boc = CC(C)(C)OC(=O)*; OBn = c1ccc(CO*)cc1

With `COc1ccc(N=Cc2ccc(N(CCC#N)S(=O)(=O)c3ccccc3)cc2C)cc1`, the growth inhibition in assay [1] was -9.4%; in assay [2] it was -10.8%; in assay [3], 5.5%; in assay [4] it was 13.4%; in assay [5] it was -16.8%; in assay [6], -10%.

Turning to `ClCC/C(=C(/Cl)c1ccccc1)c1ccccc1`, the growth inhibition in assay [1] is -0.65%; in assay [2] it was 5.6%; in assay [3], 6.65%; in assay [4] it was 4.8%; in assay [5], -14.3%; in assay [6] it was 3.1%.

As for `CCC(=S)Nc1ccc(Cl)cc1`, the growth inhibition in assay [1] is -1.9%; in assay [2], -44.6%; in assay [3], -34.5%; in assay [4] it was -21.2%; in assay [5], -36.9%; in assay [6] it was -35.4%.

Consider `CC(C)CC(NC(=O)OC(C)(C)C)C(=O)NC(CC(=O)OCc1ccccc1)C(=O)OCc1ccccc1` (stereo not drawn) (Boc-Leu-Asp(OBn)-OBn; configuration not given here), for which the growth inhibition is 26.3% in assay [1]; -7.25% in assay [2]; 15.5% in assay [3]; 2.2% in assay [4]; 15.8% in assay [5]; 33.5% in assay [6].

With `CN1CCC(CNc2ccccc2)CC1`, the growth inhibition in assay [1] was 3.6%; in assay [2] it was -0.5%; in assay [3], 6.05%; in assay [4] it was -20.5%; in assay [5] it was 14.5%; in assay [6], 3.45%.

On to `Cc1ccc(S(=O)(=O)N/N=C2/C(=N/NS(=O)(=O)c3ccc(C)cc3)C3CCC2C3)cc1`, for which the growth inhibition in assay [1] was 6.7%; in assay [2] it was 4.85%; in assay [3], -2.75%; in assay [4] it was -29.2%; in assay [5] it was -1.7%; in assay [6], -6.45%.

As for `Nc1nc(N)nc(Cc2ccccc2)n1`, the growth inhibition in assay [1] is -24.4%; in assay [2], -3.45%; in assay [3] it was -17.9%; in assay [4] it was -58.4%; in assay [5] it was -15%; in assay [6], -57.9%.

In the case of `CCC1(C#CCN2C(=O)c3ccccc3C2=O)C=CC2(CC1)OCCO2` (stereo unspecified), the growth inhibition in assay [1] is 10.2%; in assay [2], 18.2%; in assay [3], 26.2%; in assay [4], 0.6%; in assay [5], 2.5%; in assay [6] it was 48.9%.

`CCCCCC(=O)OC(C)COc1ccccc1` (stereo unspecified): the growth inhibition in assay [1] was 20.6%; in assay [2], 22.7%; in assay [3], 20.8%; in assay [4], -10.8%; in assay [5] it was 30.9%; in assay [6], 28.6%.

As for `CCCC(C)(C)O`, the growth inhibition in assay [1] is 2.15%; in assay [2] it was 9.15%; in assay [3] it was 22.1%; in assay [4], -21.3%; in assay [5], 10.4%; in assay [6] it was -3.65%.

`CN(C(=O)c1ccccc1)C1CCCC(=O)CC1` (stereo unspecified): the growth inhibition in assay [1] is -2.35%; in assay [2] it was -10%; in assay [3], 8.25%; in assay [4], 9.95%; in assay [5] it was -13.6%; in assay [6], -65%.

Take `O=C(O)c1nc(N=Nc2ccc(S(=O)(=O)O)cc2)[nH]c1C(=O)O`: the growth inhibition in assay [1] was 25.1%; in assay [2], -4.85%; in assay [3] it was 9.8%; in assay [4], -30.7%; in assay [5], -2%; in assay [6], 21.2%.

Consider `CCCCCCCCCCCCSC1=C(OC)C(=O)C(OC)=C(OC)C1=O`, for which the growth inhibition was 33.5% in assay [1]; 13.8% in assay [2]; 26.6% in assay [3]; -5.2% in assay [4]; -1.35% in assay [5]; 16.5% in assay [6].

Consider `Nc1nc(Cc2ccccc2)cc(-c2cc(Cc3ccccc3)nc(N)n2)n1`, for which the growth inhibition in assay [1] is 2.7%; in assay [2], 4.7%; in assay [3], 5.2%; in assay [4], 1.8%; in assay [5], -6.3%; in assay [6], 1.7%.

`O=C(COc1ccc(Cl)cc1)Nc1cccc([N+](=O)[O-])c1`: the growth inhibition in assay [1] was 2.55%; in assay [2] it was 17.1%; in assay [3], 2.45%; in assay [4], -5.7%; in assay [5], 18.9%; in assay [6] it was 6.7%.

Consider `CCCCCCC(=O)/C=C/c1ccc(OC)cc1`, for which the growth inhibition in assay [1] was -12.5%; in assay [2], -6.55%; in assay [3] it was -14%; in assay [4], 3.6%; in assay [5], -11.6%; in assay [6] it was -16.1%.

On to `O=C(NN(Cn1c(=S)sc2ccccc21)Cn1c(=S)sc2ccccc21)c1ccccc1O`, for which the growth inhibition in assay [1] is 86.7% (active); in assay [2], 74.2% (active); in assay [3], 89% (active); in assay [4] it was 57.6%; in assay [5] it was 69%; in assay [6], 76.2% (active).

For `C[N+](C)(C)Cc1cc2ccccc2c2ccccc12`, the growth inhibition was -23% in assay [1]; -8.9% in assay [2]; -18.8% in assay [3]; -9.55% in assay [4]; -8.35% in assay [5]; 20.1% in assay [6].

In the case of `O=c1[nH]cnc2c1ncn2CCCCc1ccccc1`, the growth inhibition is 8.4% in assay [1]; -5.25% in assay [2]; 8.45% in assay [3]; 0.9% in assay [4]; 5.7% in assay [5]; 14.8% in assay [6].

Take `COc1ccc(CCCC2C(=O)CC(C)OC2=O)cc1OC` (stereo unspecified): the growth inhibition in assay [1] is -26.9%; in assay [2], 3.25%; in assay [3], 2.1%; in assay [4], -25.8%; in assay [5], 3.05%; in assay [6], -0.4%.

On to `CC1(C)C(=O)CC1C(=O)O` (stereo unspecified), for which the growth inhibition in assay [1] is 4.55%; in assay [2], -0.25%; in assay [3] it was -0.45%; in assay [4], 12.3%; in assay [5], 7.5%; in assay [6], 8.75%.

For the compound `N#CC(C#N)=CNC(N)=S`, the growth inhibition was -4.7% in assay [1]; -8.75% in assay [2]; -20.7% in assay [3]; 13.7% in assay [4]; -14.8% in assay [5]; 10.1% in assay [6].

With `COC(=O)CCCCCCCCC(C)C(C)=O` (stereo unspecified), the growth inhibition in assay [1] was -34.8%; in assay [2] it was -29.8%; in assay [3], -16.4%; in assay [4], -12.5%; in assay [5], -45.3%; in assay [6], -32.5%.

As for `Cc1ccc(-c2oc(-c3ccc(C)cc3)c3cc(C)c(C)cc23)cc1`, the growth inhibition in assay [1] is 4.8%; in assay [2] it was 13.5%; in assay [3], -6.7%; in assay [4], 8.5%; in assay [5] it was -8.6%; in assay [6], -4.6%.

Consider `OCCCOC(c1ccccc1)(c1ccccc1)c1ccccc1`, for which the growth inhibition is -22.9% in assay [1]; -29.4% in assay [2]; -30.2% in assay [3]; 1.55% in assay [4]; -49.8% in assay [5]; -12.9% in assay [6].

Turning to `O=c1[nH]nc(Cc2ccccc2)n1/N=C/c1cccnc1`, the growth inhibition was 28.8% in assay [1]; 30.9% in assay [2]; 37% in assay [3]; 35.7% in assay [4]; 30.2% in assay [5]; 45.6% in assay [6].

As for `CCCCCCCCCCCCCCCCCC(=O)Oc1c(C(C)(C)C)cc([N+](=O)[O-])c(C)c1[N+](=O)[O-]`, the growth inhibition in assay [1] is 98.2% (active); in assay [2], 99.2% (active); in assay [3], 98.8% (active); in assay [4], 98.9% (active); in assay [5], 99.2% (active); in assay [6], 98.2% (active).

For the compound `Nc1cc(=S)nc(N)[nH]1`, the growth inhibition was 20.2% in assay [1]; -6.75% in assay [2]; 22.4% in assay [3]; 9.55% in assay [4]; 20.6% in assay [5]; 28.9% in assay [6].

With `O=C1c2c(-c3ccccc3)ccc(-c3ccccc3)c2C2(O)OC1(O)c1c(-c3ccccc3)ccc(-c3ccccc3)c1C2=O`, the growth inhibition in assay [1] is 5.65%; in assay [2] it was 4.95%; in assay [3] it was 9.1%; in assay [4], -6.9%; in assay [5], 6.4%; in assay [6] it was -13.9%.

For `O=C(N/N=C/c1ccc(Cl)c([N+](=O)[O-])c1)C(O)(c1ccccc1)c1ccccc1`, the growth inhibition in assay [1] is 10.2%; in assay [2], -2.7%; in assay [3] it was 12.4%; in assay [4], -4.45%; in assay [5], -1%; in assay [6] it was -19.1%.

Regarding `Cc1ncc([N+](=O)[O-])n1CCNC(=O)CCn1ccnc1[N+](=O)[O-]`, the growth inhibition in assay [1] is 10.2%; in assay [2], -43.7%; in assay [3], -49.6%; in assay [4] it was 1.1%; in assay [5], -18.7%; in assay [6], -22.9%.

For `CCOC(=O)NN(C(=O)OCC)C(C(=O)C1=CCCCC1)N(NC(=O)OCC)C(=O)OCC`, the growth inhibition in assay [1] is -9.95%; in assay [2], -1.15%; in assay [3] it was 4.5%; in assay [4], 0.2%; in assay [5], 0.3%; in assay [6], -2.85%.

For the compound `Cc1ccc(S(=O)(=O)C2(NC(=O)C3CC3)CC2)cc1`, the growth inhibition was -6.5% in assay [1]; -12.1% in assay [2]; -26.2% in assay [3]; -11.1% in assay [4]; -30.7% in assay [5]; -5.7% in assay [6].

For `COc1cc(C(C)c2cc3c(cc2OCCNC(=O)COc2cc4c(cc2C(C)c2cc(OC)c(OC)c(OC)c2)OCO4)OCO3)cc(OC)c1OC` (stereo unspecified), the growth inhibition is -31.9% in assay [1]; -28.6% in assay [2]; -25.6% in assay [3]; 4.8% in assay [4]; -19.6% in assay [5]; -24.9% in assay [6].

Take `NC(=O)N/N=C/c1ccncc1`: the growth inhibition is -7.15% in assay [1]; 28.6% in assay [2]; -24.9% in assay [3]; -7.05% in assay [4]; 8.6% in assay [5]; 7.45% in assay [6].

With `Nc1ncnc(N)c1NC(=O)c1cccc(C(=O)c2ccccc2)c1`, the growth inhibition was 2.85% in assay [1]; 16.1% in assay [2]; -10.7% in assay [3]; -3.5% in assay [4]; 0.85% in assay [5]; 0.85% in assay [6].
